Measurements reported in ChEMBL document CHEMBL3988442, “University of Dundee, Small-Polar-MMV Screening Library” (2021).
In all, about 48,000 compounds went through this assay and about 13,000 (27%) showed an effect of 50% or more. The list shows a part of the results.

System: Wolbachia pipientis
Experiment: Anti-Wolbachia Cell-Based Screen
Assay type: functional
Design: scale not given: in the data most compounds retested in dose-response had high values
Settings: 5 µM

| Compound | Percent Effect [%] |
| --- | --- |
| Cc1cc2cccc(C(=O)N3CC[C@](C)(O)[C@H](C)C3)c2o1 | 15.88 |
| CSCC(=O)N1CCOC(c2nc(C(C)(C)C)n[nH]2)C1 (stereo not given) | 103.9 |
| CC(c1nccs1)N(C)C(=O)c1cc(CN(C)Cc2ccccc2)on1 (stereo not given) | -3.289 |
| CN(C)c1cnn(Cc2nc3ccccc3n2C)c(=O)c1 | 116.1 |
| c1ccc(Cn2ccnc2CN2CCOC(Cn3cccn3)C2)cc1 (stereo not given) | 5.197 |
| Cc1noc(C)c1CN(C)C(=O)C1(NS(C)(=O)=O)CCCCC1 | -10.96 |
| COc1ccc(C(=O)N2CC[C@](C)(O)[C@H](C)C2)cc1N1CCOCC1 | 0.3479 |
| Cc1ccc2c(-c3nc4c([nH]3)CCNC4C(=O)O)cccc2n1 (stereo not given) | 0.6964 |
| CCN1CC2(CC1=O)CN(C(=O)NC(C)C)CCN(C(=O)NC(C)C)C2 | 115.2 |
| CCN(CC)CC1CN(Cc2nccs2)Cc2nccn2C1.O=C(O)C(F)(F)F.O=C(O)C(F)(F)F (stereo not given) | -6.3 |
| CCc1nc(NC(=O)NCCc2cscn2)nn1C | -7.78 |
| CC(C)NC(=O)N1CCN(S(=O)(=O)C2CC2)CC2(CC(=O)N(C)C2)C1 (stereo not given) | -16.72 |
| CC(NCc1ccccn1)c1cc2c(cc1Br)OCCO2 (stereo not given) | 9.612 |
| Cc1ccoc1C(=O)NC1CCN(Cc2csc3c(F)cccc23)CC1 | 2.463 |
| O=C(c1csc(-c2ncccn2)n1)N1CCCC1Cn1cccn1 (stereo not given) | 100.9 |
| O=C(COc1ccc2cccnc2c1)N1CCN[C@H]2CS(=O)(=O)C[C@H]21 | 2.711 |
| Cc1cc(F)ccc1N1CCCC(NS(=O)(=O)CCCF)C1=O (stereo not given) | -6.348 |
| CC(C)COC(=O)N1CC(=O)N(CCc2ccccc2)CC(O)C1 (stereo not given) | 128.8 |
| CC(C)N1CCc2ncn(C(C)C)c2C1C(=O)N1CCN(C)CC1 (stereo not given) | -12.1 |
| CC(C)CNc1nc(C(=O)/N=c2\[nH]nc(C(C)(C)C)s2)cs1 | 9.925 |
| COc1ccc(-c2cc3cccn(CC(=O)N4CCOCC4)c-3n2)cc1 | 153.8 |
| Cc1ccc(CN2CCc3[nH]nc(C(=O)N(C)C)c3C2)s1.O=C(O)C(F)(F)F.O=C(O)C(F)(F)F | -17.1 |
| Cc1nnc(CN(C)C2CCN(Cc3nnc(C4CCC4)o3)C2)n1C (stereo not given) | 92.95 |
| CCNC(=O)Nc1cccc(F)c1C(=O)NC1CCCC1 | 2.869 |
| COc1ccc(C(=O)NS(=O)(=O)c2cncc(Br)c2)cc1OC | -20.98 |
| C[C@@H]1CN(C(=O)CCCN2CCOCC2)C[C@@]1(O)C1CC1 | -18.09 |
| CN(C)C(=O)c1cc2c(s1)CCN(C(=O)CCCN1CCCCC1)C2 | -52.48 |

| Compound | Percent Effect [%] |
| --- | --- |
| CC(C)(C)NC(=O)N1CCC(NC(=O)Cc2cccnc2)CC1 | -14.05 |
| CN1CCc2[nH]nc(C(=O)N3CCC4(CCCO4)CC3)c2C1 | 17.17 |
| Cc1nc(CN2CCOCC23CCN(c2ccc(C#N)cc2)CC3)cs1.O=C(O)C(F)(F)F | -24.99 |
| Cc1ccc2c(c1)SCC(=O)N2CC(=O)N1CCCC1c1nccs1 (stereo not given) | 15.48 |
| Cn1ncnc1-c1ccnc(NCc2ccccn2)n1 | -1.94 |
| Cc1noc(C)c1CNc1cccc(C(=O)N2CCCC(O)C2)c1 (stereo not given) | 6.213 |
| CC(C)Cc1nc(NC(=O)c2cc(-c3cccnc3)n[nH]2)n[nH]1 | 127.5 |
| C[C@@H](O)CNc1c(NCc2ccco2)c(=O)c1=O | 100.7 |
| O=C(O)C(F)(F)F.O=C([C@H]1COC[C@H]2CN(C3CCCCC3)C[C@H]21)N1CCOCC1 | -10.34 |
| CC(C)OCCN1CCc2cncnc2C1 | -3.318 |
| Cc1c(NC(C)C(C)C)cccc1C(=O)NCc1nccn1C (stereo not given) | -7.954 |
| CN1CCCN(C(=O)c2cc(CN(C)CCc3ccccc3)on2)CC1 | -31.64 |
| CC(C)CN1C(=O)c2ccc(C(=O)NCCc3c[nH]cn3)cc2C1=O | 4.031 |
| Cc1cccc(CN2CCC3(CCCN(C(=O)CN(C)C)C3)C2=O)n1 (stereo not given) | 1.32 |
| CCn1cnnc1CNC(=O)NC(c1ccc(OC)cc1)C1CC1 (stereo not given) | -3.354 |
| CCN(Cc1csc(C)n1)c1cccc(CO)c1 | 19.84 |
| CCCOC1CCCN(c2ncnc3c2CCN(C(=O)C2CC2)C3)C1 (stereo not given) | 1.517 |
| CCn1ncc2c1C(COCC1CC1)N(Cc1ccccn1)CC2.O=C(O)C(F)(F)F.O=C(O)C(F)(F)F (stereo not given) | 3.009 |
| COc1nc2c(cc1C(=O)N1C[C@@H](N)C[C@H]1C(=O)NC(C)C)CCC2 | 2.559 |
| COCCNC(=O)NCc1cc(-c2ccncc2)n(C2CCCC2)n1 | 117.5 |
| Cc1nc(C)n(CCNC2CCN(c3ncnc4c(C)csc34)CC2)n1 | -4.781 |
| Cn1ncc2c(NCC(=O)N3CCNCC3)nc(C(C)(C)C)nc21 | -6.319 |
| COCCn1ccc2cc(C(=O)N3CCN(S(C)(=O)=O)CC3)ccc21 | 125.8 |
| CNC(=O)Cc1noc(-c2cc3c(s2)CCC(C)C3)n1 (stereo not given) | -12.44 |
| O=C(O)C(F)(F)F.O=C(O)c1c(-c2cncnc2)ncc2c1CCN(CC1CCOC1)C2 (stereo not given) | 114.1 |
| Cc1nc(CN2CC[C@H]3[C@H]2CCN3c2nncs2)cs1.O=C(O)C(F)(F)F.O=C(O)C(F)(F)F | 10.04 |
| CC(NC(=O)CCOc1ccccc1Cl)c1nnc2n1CCC2 (stereo not given) | 1.83 |

| Compound | Percent Effect [%] |
| --- | --- |
| CN(C(=O)c1cccc(NCc2cccs2)c1)C(C1CC1)C1CC1 | 113 |
| Cc1nc2ncc3c(=O)n(C)ccc3n2n1 | 126.9 |
| CC(C)OCCC(=O)N(C)c1ccc(F)c(Cl)c1 | 3.103 |
| CCN(CC)C(=O)c1ccn(COc2ccccc2)n1 | -3.664 |
| Cc1noc(NC(=O)c2ccc(OC(F)(F)F)cc2)n1 | 14.41 |
| CN1CCN(S(=O)(=O)N2CCCCC2CCc2ccc(O)cc2)CC1 (stereo not given) | -0.6049 |
| Cc1nn(C)c(Cl)c1C1CCCN1c1ncnc2c1CCC2 (stereo not given) | 16.41 |
| CC(C)(C)OC(=O)N1CCCN1C(=O)c1cccc(F)c1F | -1.297 |
| Cn1c(NCC(O)c2ccc(F)cc2F)c(C#N)c(=O)n(C)c1=O (stereo not given) | -7.398 |
| CN1CC2(CCN(C(=O)CCCOCc3ccccc3)C2)OC1=O (stereo not given) | 107.9 |
| CCOc1cc(C)ccc1NC(=O)N(C)Cc1cnn(C)c1 | 5.553 |
| Cc1cc(-c2cnc(NC3CCCC3)nc2-c2ccoc2)on1 | 77.66 |
| CCN(CC)C(=O)[C@@H]1C[C@H](n2cc(-c3ccccn3)nn2)CN1 | -5.115 |
| Cc1nc(C)c(CN2CCOC[C@H](Oc3cnccn3)C2)s1 | -6.668 |
| CCOCc1ccc(CNc2cncc(-n3cccn3)n2)cc1 | 106.2 |
| CN(C)C[C@H]1C[C@@H](CO)CN(C(=O)c2cc(=O)[nH]c3cc(F)ccc23)C1 | -10.33 |
| CN(C)CCN(Cc1ccc(C(F)(F)F)cc1)C(=O)c1cc[nH]n1 | -18.8 |
| COc1ccc(C2=CNC(C(F)(F)F)=CC2N)cc1 (stereo not given) | 99.44 |
| Cc1cnn(CC2CCCN2CCCc2nc3ccccc3o2)c1 (stereo not given) | 11.07 |
| O=C(Nc1cc(C(F)(F)F)c[nH]c1=O)c1ccco1 | -1.817 |
| CN(Cc1cccnc1)C1CC2(CCN(C(=O)c3cscn3)CC2)C1 | -13.69 |
| CCCS(=O)(=O)N1C[C@@H]2CN(Cc3ccco3)CCO[C@@H]2C1.O=C(O)C(F)(F)F | 4.107 |
| CCc1nnc(CN2CCc3[nH]c(-c4ccc(OC)cc4)nc3C2)o1 | -0.2672 |
| CN(Cc1ccco1)C[C@H]1OC[C@@H]2CN(c3ncc(F)cn3)CC[C@@H]21.O=C(O)C(F)(F)F.O=C(O)C(F)(F)F | 81.17 |
| COc1ccc(-c2cc(=O)n3c(n2)CCCCC3)cc1 | 99.63 |
| CS(=O)(=O)c1ccc(OCCNCc2c(F)cccc2F)cc1 | -4.502 |
| Cc1ccc(CN2CCCC3(CCC(=O)N3)CC2)s1.O=C(O)C(F)(F)F (stereo not given) | 3.95 |

| Compound | Percent Effect [%] |
| --- | --- |
| Cc1nc(-c2ccco2)ccc1C(=O)N1CCCC1Cn1cccn1 (stereo not given) | -3.884 |
| O=C(O)C(F)(F)F.O=C1CC2(CCN(CC3CC3)C2)CN1c1ccc2c(c1)OCO2 (stereo not given) | -8.293 |
| Cc1cnn(C2CCCN(C(=O)c3ccc(N4CCCC4)nc3)C2)c1 (stereo not given) | 85.57 |
| Cn1nc(CN2CCC(c3ccncc3)CC2)c2c(Cl)cccc21 | -3.245 |
| Cn1ncc2c(=O)[nH]c(N3CCCC3c3cccc(Cl)c3)nc21 (stereo not given) | -9.423 |
| O=C(CSc1ccc2c(c1)OCCO2)NS(=O)(=O)c1ccccc1F | 11.66 |
| Cc1ccc(C(=O)N2C[C@H]3CCC[C@@]3(COCc3ccncc3)C2)cn1.O=C(O)C(F)(F)F.O=C(O)C(F)(F)F | -7.119 |
| O=C1C(NS(=O)(=O)c2cc(F)cc(F)c2)CCN1Cc1ccccc1 (stereo not given) | -1.299 |
| CN1CCN(C(=O)CCn2nnc3ccccc32)CC(C(N)=O)C1 (stereo not given) | 138.2 |
| CCc1ncnc2c1CCN(CC(=O)N(C)C)CC2.O=C(O)C(F)(F)F | 107.9 |
| CC(=O)NCC1CCN(CC2CCOc3ccccc3C2)CC1 (stereo not given) | 6.943 |
| CN(C)C(Cn1ccnc1-c1ccccc1C(=O)O)c1ccccc1Cl (stereo not given) | -23.61 |
| Cc1cc(C(=O)N[C@H](C)c2onc(C)c2C(=O)O)c(C)o1.Cl | -8.572 |
| O=c1[nH]c(-c2ccccn2)nc2c1CCN(Cc1cccc(O)c1)C2 | 110.8 |
| CC(=O)N1CC(=O)N(c2ccccc2)CC12CCN(Cc1nccs1)C2.O=C(O)C(F)(F)F (stereo not given) | -14.31 |
| O=C(Nc1nncs1)N1CCCN(C2CCCCC2)CC1 | -4.459 |
| CC(C)(C)CN1CCC(c2nccnc2Nc2cnccn2)CC1 | 104.1 |
| O=C(NCCCNc1ccc(C(F)(F)F)cn1)c1ccc(F)cc1Br | 166.7 |
| CNC(=O)CCNC(=O)Nc1cccc(Cl)c1SC(F)F | -9.606 |
| CNC(=O)C(C)CN(C)C(=O)Nc1ccc(F)c(-n2cccc2)c1 (stereo not given) | -4.138 |
| Cn1cc(CN2CCS(=O)(=O)C(C)(C)C2)cn1 | 112.3 |
| CC(=O)Nc1nc(CN2CCCC2Cn2cncn2)cs1 (stereo not given) | -0.3919 |
| CC(C)CCN(C)C(=O)c1cc(CN2CCC(O)CC2)on1 | -4.489 |
| CCc1nnc(CN2CCCC(c3cc(C(F)(F)F)[nH]n3)C2)o1 (stereo not given) | -1.93 |
